Bioassay records from PubChem BioAssay.
Pf growth 96h = P. falciparum growth inhibition at 96 hour, primary screen for plastid delayed-death inhibitors; P. falciparum luciferase reporter growth, 96 h; Potency, µM (highest dose often 28.7 µM), usual class: inhibitors; 320,000 compounds, 6.9% hits
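Infected RBCs, 2% Hct / 0.05% parasitemia final; luciferase-reporter P. falciparum; cpd 96 h, 37 C, 5% CO2; luciferase detection reagent; luminescence.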
Shiga toxin inh = inhibitors of Shiga toxin in Vero cells. inhibition, % at 38.7 µM. 290,000 compounds, 9.2% hits. Vero cells, Shiga toxin protein synthesis inhibition reporter; in the data active means inhibition mostly above about 28%, no sharp cut-off; inactive means mostly below about 43%
Pf growth 48h = P. falciparum growth inhibition at 48 hours (one generation); P. falciparum luciferase growth in erythrocytes, 48 h; Potency, µM (top dose mostly 28.7 µM), hits mostly inhibitors; 310,000 compounds, 5.9% hits
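Growth was read as firefly luciferase luminescence after a 48 h, 37 C, 5% CO2 exposure of compounds to reporter-bearing P. falciparum cultures (0.1% parasitemia, 2% hematocrit final) in Albumax-supplemented RPMI 1640.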
CHX counter = counter-screen for Shiga toxin inhibitors: cycloheximide protein synthesis inhibition | cell reporter, cycloheximide protein synthesis inhibition counterscreen | 300,000 compounds, 12% hits | max response, %; in the data active means max response mostly above about 13%, no sharp cut-off; inactive means mostly below about 14%; further: read at 38.3 µM for the half of the compounds with a filed dose
NS1 inh = inhibitors of influenza NS1 protein function; Potency, µM (series often up to 46.1 µM); 270,000 compounds, 0.4% hits; calls by dose curve; further: actives are rising curves; nearly all actives have a fitted effect of over 50% in size
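Growth recovery, yeast-based: influenza A NS1 expressed in S. cerevisiae causes slow growth, and suppressors are detected by OD600. The parent strain without NS1 is used as positive control.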
Each line names hits and unclear results; the compound was inactive in the other large screens. This is a sample that favours compounds with a hit; in the whole collection about 21% have one here. Unless noted, the call rests on the fitted dose curve; in most records, active means well fitted inhibition curve with a large enough effect; inconclusive means small, poorly fitted or top-dose-only effect, or another doubt; inactive means no such curve, though single readings can be large or run the other way.

CC1=CC(C)(C)Nc2ccc(OC(=O)c3ccco3)cc21	Pf growth 96h 9.28µM, Pf growth 48h 11.7µM, CHX counter 17.3
CC1CCc2cc(F)ccc2N1C(=O)CSc1nnc(-c2cccs2)n1C (stereo not given)	Pf growth 96h inconclusive, Pf growth 48h inconclusive
CCN1C(=O)[C@H]2[C@@H](c3ccc(C)cc3)N3C(=O)N(c4ccccc4)C(=O)[C@@]3(CC)[C@H]2C1=O	CHX counter 15
COc1cc(Cl)c(C)cc1NC(=O)CCNC(=O)c1ccco1	none
COc1ccc(NC(=O)c2cc(-c3cc(C)c(C)cc3O)n[nH]2)c(OC)c1	Pf growth 96h inconclusive
COc1ccc(NC(=O)C2CC(c3ccc(Cl)cc3)=NO2)cc1OC (stereo not given)	none
COc1cccc(C(=O)Nc2nnc(C(C)C)s2)c1	Shiga toxin inh 47, CHX counter 27
Cc1cc(C)cc(N(CCC#N)C(=O)CSC2=Nc3ccccc3C3CC=NN23)c1 (stereo not given)	Pf growth 96h 12µM, Pf growth 48h 13µM (no result: NS1 inh)
COc1ccc(-c2noc(CCC(=O)NCc3ccco3)n2)cc1	CHX counter 17.2
Cc1nc2c(Br)c(C)nn2c2c1CCC2	none (no result: NS1 inh)
COc1ccc(N2CCN(c3ncccc3C#N)CC2)cc1	CHX counter 11
COc1cccc(C(=O)Nc2nnc(Cc3ccc(OC)c(OC)c3)s2)c1	Pf growth 48h 12µM
Cc1ccccc1CN1CCN(C(=O)c2ccco2)CC1	CHX counter 33
CCC(NC(C)C)C(O)c1ccc(O)c(O)c1 (stereo not given)	Pf growth 96h inconclusive, Pf growth 48h inconclusive
CCCCC[C@]12Cc3cc(OC)c(OC)cc3[C@H](O1)c1c(cc(C)oc1=O)O2	Pf growth 96h inconclusive
CSc1ccccc1NC(=O)C1CC(c2c(F)cccc2Cl)=NO1 (stereo not given)	Shiga toxin inh 41.9, CHX counter 30.1
Cc1ccc(S(=O)(=O)NC(=O)NC2CCCCCCC2)cc1	none (no result: Shiga toxin inh, CHX counter, NS1 inh)
Cc1ccc(-c2c(C(=O)N/N=C/c3cccc(Cl)c3)nnn2-c2nonc2N)cc1	Pf growth 96h inconclusive, Pf growth 48h 0.052µM
COCCOC(=O)c1c(NC(=O)CN2CCCc3ccccc32)sc(C(N)=O)c1C	Pf growth 96h 10µM, Pf growth 48h inconclusive
OCl	none (no result: Shiga toxin inh, CHX counter, NS1 inh)
O=C(NCc1ccccc1)NC1(C(=O)Nc2ccc3c(c2)OCCO3)CCCCC1	Pf growth 96h inconclusive, Shiga toxin inh 71, CHX counter 30
COc1ccc(/C=C/C(=O)CC(=O)/C=C/c2cccc(O)c2OC)cc1O	none (no result: Pf growth 96h, Pf growth 48h, NS1 inh)
COc1ccc(OCCSc2nnc(CC(=O)Nc3cccc(Cl)c3Cl)n2C)cc1	CHX counter 23.5 (no result: Pf growth 48h)
O=c1c2c(nc3cc(-c4ccc(Br)cc4)[nH]n13)CCCC2	Pf growth 96h inconclusive
CC1=NC(=O)C(N=Nc2ccccc2)N1c1ccccc1 (stereo not given)	Shiga toxin inh 52, CHX counter 29
O=C1NC(=O)N(c2ccccc2)C(=O)/C1=C\c1ccc2c3c(cccc13)CC2	none
CCN1CCN(c2cc(C)c3cc(NC(=O)Cc4ccccc4OC)ccc3n2)CC1	Pf growth 96h inconclusive, Pf growth 48h 11.7µM
O=C(CSc1ccc2ccccc2n1)Nc1ccc(N2CCOCC2)cc1	Shiga toxin inh 49, CHX counter 31 (no result: NS1 inh)
O=C(CCC(=O)c1ccc(F)cc1)Nc1cccc(S(=O)(=O)Nc2cccc(Cl)c2)c1	none
Cc1ccc(C)c(N2CCN(S(=O)(=O)c3ccc4c(c3)NC(=O)CS4)CC2)c1	Pf growth 96h 7.4µM
CCC(CC)C(=O)Nc1cccc(C(=O)Nc2ccc3c(c2)OCO3)c1	Shiga toxin inh 80, CHX counter 43 (no result: Pf growth 96h)
CCN(Cc1ccccc1)C(=O)c1cc(S(=O)(=O)N2CCOCC2)cn1C	none
O=C(CCCc1nc(-c2ccc(Cl)cc2)no1)NC1CCCC1	Pf growth 96h 4.65µM
COCc1nnc(NC(=O)c2ccc(OC)cc2OC)s1	Shiga toxin inh 104, CHX counter 47
CN(Cc1ccc(F)cc1)Cc1nc(-c2cnccn2)no1	none
Cn1c(=O)[nH]c(=O)c2c1nc(NN)n2CCOc1ccccc1	Pf growth 96h inconclusive (no result: Pf growth 48h)
CC(Sc1nc(-c2ccccc2)cs1)C(=O)Nc1ccc(Cl)cn1 (stereo not given)	none
CN1CCN(c2ccc(NC(=O)c3ccc(-c4cccc([N+](=O)[O-])c4)o3)cc2)CC1	Pf growth 48h 1.47µM
CCC(CC)C(=O)Nc1c2c(nn1-c1ccc(F)cc1)CS(=O)(=O)C2	none
Cc1nc(N)c(Cc2ccccc2F)c(N)n1	Pf growth 96h inconclusive, Pf growth 48h inconclusive (no result: NS1 inh)
COc1ccc(-c2cccc(C3CC=CC4C3C(=O)N(Cc3ccccc3)C4c3ccc4ccccc4c3)c2)cc1 (stereo not given)	Pf growth 96h 15µM, Pf growth 48h 9.3µM
COc1ccc(C(=O)Nc2nnc(Cc3ccc(OC)c(OC)c3)s2)c(OC)c1	Pf growth 48h 2.3µM, CHX counter 13
CN1CCN(C(=S)NC(=O)c2ccccc2Br)CC1	Pf growth 96h 1.85µM
CS(=O)(=O)NCc1ccc(C(=O)NCCOc2ccccc2)cc1	Shiga toxin inh 63, CHX counter 50
CC1CCN(c2ccc(-c3nc(-c4ccccc4)no3)cc2[N+](=O)[O-])CC1	Shiga toxin inh 82.3, CHX counter 43.8 (no result: Pf growth 96h, Pf growth 48h, NS1 inh)
Cc1noc(C)c1S(=O)(=O)NCCN1CCN(c2ccccc2)CC1	Pf growth 96h 11.7µM
COCCCNC(=O)Nc1ccc(Br)cc1Cl	Pf growth 96h inconclusive, Shiga toxin inh 49, CHX counter 37
COC(=O)CC1C(=O)NCCN1C(=S)NC(=O)c1sc2ccccc2c1Cl (stereo not given)	Pf growth 96h inconclusive
COC(=O)c1cc2c(s1)-c1ccccc1CC2	Shiga toxin inh active, CHX counter 62
CCCS(=O)(=O)c1nc(S(=O)(=O)c2ccc(C)cc2)c(N2CCc3ccccc3C2)s1	Pf growth 96h inconclusive, Pf growth 48h 2.3µM
CCCCOP(=O)(c1ccc(N(C)C)cc1)C(Nc1ccccc1)c1ccccc1 (stereo not given)	Pf growth 96h 14.7µM, Pf growth 48h inconclusive
COc1ccc(NC(=S)Nc2ccc3nsnc3c2)cc1	Pf growth 96h 0.23µM, CHX counter 41
COc1ccc(C)cc1-n1cnnn1	none
Cc1csc(NC(=O)C2CCN(S(=O)(=O)c3ccccc3F)CC2)n1	Pf growth 96h inconclusive (no result: NS1 inh)
CCOC(=O)C1CCN(Cc2nc(-c3ccc(OC)c(OC)c3)no2)CC1	Pf growth 48h inconclusive (no result: Pf growth 96h)
COc1ccc(NC2(c3ccccc3)OC(=O)c3ccccc32)cc1 (stereo not given)	none (no result: NS1 inh)
CCS(=O)(=O)c1nc(S(=O)(=O)c2ccc(C)cc2)c(N2CCC(C)CC2)s1	Pf growth 48h inconclusive
O=C(CSc1ccc(Cl)cc1)Nc1cccc(-c2nc3ccccc3[nH]2)c1	Pf growth 96h inconclusive, Pf growth 48h 3.7µM
CNc1nnc(Sc2ncccc2[N+](=O)[O-])s1	Pf growth 96h inconclusive, Pf growth 48h 9.3µM
Cc1cccc(NC(=S)NNC(=O)c2csc(C)c2)c1	Shiga toxin inh 22.3, CHX counter 24.0
